Each structure is given as a SMILES string.

In the assay the target is NADPH oxidase 5 (Homo sapiens) (UniProt Q96PH1). As to the kind of experiment: compounds shifting NOX5 Amplex Red fluorescence – cell-based, HEK293-NOX5, NOX inhibitor project, primary screen (AID 1161). The conditions noted are these: HEK293-NOX5, ionomycin, 45 min, higher = more signal.
Sequence of NADPH oxidase 5 (Homo sapiens) (Q96PH1 whole entry, looked up): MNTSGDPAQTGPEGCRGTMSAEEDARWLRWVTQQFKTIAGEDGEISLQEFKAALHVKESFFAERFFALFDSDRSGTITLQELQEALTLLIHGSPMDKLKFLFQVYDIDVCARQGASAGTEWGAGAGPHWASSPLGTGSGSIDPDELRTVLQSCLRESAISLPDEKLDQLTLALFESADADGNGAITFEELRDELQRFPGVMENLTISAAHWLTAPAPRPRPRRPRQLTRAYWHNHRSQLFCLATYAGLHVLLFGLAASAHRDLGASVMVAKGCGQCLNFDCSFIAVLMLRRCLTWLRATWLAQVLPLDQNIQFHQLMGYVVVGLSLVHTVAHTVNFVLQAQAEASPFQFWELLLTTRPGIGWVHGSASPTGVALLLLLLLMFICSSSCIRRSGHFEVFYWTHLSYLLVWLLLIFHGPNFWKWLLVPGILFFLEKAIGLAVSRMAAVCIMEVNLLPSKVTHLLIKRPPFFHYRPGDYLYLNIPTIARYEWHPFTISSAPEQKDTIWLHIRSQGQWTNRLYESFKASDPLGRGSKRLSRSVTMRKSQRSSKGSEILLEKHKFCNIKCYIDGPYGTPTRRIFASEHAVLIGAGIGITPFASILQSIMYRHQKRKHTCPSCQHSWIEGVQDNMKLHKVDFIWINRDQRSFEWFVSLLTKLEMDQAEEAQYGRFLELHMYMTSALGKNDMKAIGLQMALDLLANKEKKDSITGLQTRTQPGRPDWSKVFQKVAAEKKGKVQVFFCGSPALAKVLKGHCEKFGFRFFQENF
For the molecule `C=C(C)c1cc2c(c(CCCCCC)n1)[Si](C(C)C)(C(C)C)OC2`, the z-score was -2.92.

With `COc1ccc(NC(=O)O[C@H]2[C@H](OC(=O)Nc3ccccc3)[C@H](OC(=O)Nc3ccccc3)[C@@H](OC)O[C@@H]2CO)cc1`, the z-score was -0.922.

With `CCCCC(O)C1C=CC2C(=O)N(c3ccccc3)C(=O)C2N1Nc1ccc(C(C)C)cc1` (stereo not given), the z-score was -1.92.

On to `[N-]=[N+]=NCc1ccccc1C[C@@]1(C(=O)N2CCOCC2)N=C(c2ccc(OCCCO)cc2)O[C@@H]1c1ccccc1`, for which the z-score was -2.14.

Turning to `CC(c1ccccc1)C(O)C1C=CC2C(=O)N(c3ccccc3)C(=O)C2N1Nc1ccc([N+](=O)[O-])cc1` (stereo not given), the z-score is -1.38.

With `COc1ccc(CN(C2=CC[C@@]3(C(N)=O)C(=O)C(Cl)=C(Cl)C(=O)[C@@]3(C#N)C2)S(=O)(=O)c2ccc(Br)cc2)cc1`, the z-score came out at 0.362.

Turning to `COC(=O)CCCCCCC(=O)Nc1ccc(NC(=O)CCCC[P+](c2ccccc2)(c2ccccc2)c2ccccc2)cc1`, the z-score came to 0.0901.

Turning to `CC(C)N1C(=O)C[C@@](C(=O)NCCCN(C)C)(c2ccc([N+](=O)[O-])cc2)[C@H]1c1ccc(CO)cc1`, the z-score is -0.00257.

Take `CCOC(=O)C1=CC[C@@H](c2ccc(OCc3ccccc3)c(OC)c2)N(S(=O)(=O)c2ccc(C)cc2)[C@H]1c1ccc(SC)cc1`: the z-score is -0.508.

As for `COC(=O)c1c2oc(c1C(=O)OC)C(=O)N(C)Cc1cn(nn1)C[C@H](Cc1ccccc1)NC(=O)N[C@H](CO)CC2`, the z-score came to 0.282.

`O=C1OCC=C[C@H]2OC34C=CCN(Cn5nnc6ccccc65)C(=O)[C@H]3N(CCCO)C(=O)[C@@H]4[C@@H]12` (stereo not given in full): the z-score was found to be 0.1.

Turning to `C[C@@H]1ON(c2ccc(C(=O)OC(C)(C)C)cc2)[C@H](c2ccc(O)cc2)[C@H]1C(=O)N1C(=O)OC[C@H]1Cc1ccccc1`, the z-score was -0.209.

As for `COCCOC(=O)N1C(=O)[C@@]2(c3cc(C#CC4=CCCCC4)ccc31)[C@H](C(N)=O)[C@H]1C(=O)O[C@H](c3ccccc3)[C@H](c3ccccc3)N1[C@@H]2c1ccccc1OCCO`, the z-score turned out to be 1.42.

Regarding `COC(=O)[C@@]1(Cc2ccc(OC)cc2)[C@@H]2C(=CC(=O)[C@H]2CC(=O)C(=O)N(C)C)CN1C(=O)c1ccccc1`, the z-score worked out at 1.32.

As for `C=CC1c2cc(O)c(OC)cc2CCN1Cc1cc2c(cc1Br)OCO2` (stereo not given), the z-score is -4.16.

For `C=CCC(OC(C)=O)[C@@H]1[C@@H](N(Cc2cc3ccccc3o2)C(=O)c2ccc(C)cc2)c2cc(OCCCO)ccc2N1C(=O)Cc1ccc(OC)cc1` (stereo not given in full), the z-score worked out at 1.72.

`COc1cc(OC)c(C(O)C2C=CC3C(=O)N(c4ccccc4)C(=O)C3N2Nc2ccccc2)cc1Br` (stereo not given): the z-score is -2.38.

For the molecule `Cc1ccc(S[C@]2(C(=O)NCC(F)(F)F)CC(=O)N(Cc3ccccc3)[C@@H]2c2ccc(CO)cc2I)cc1`, the z-score was 0.776.

In the case of `COC(=O)c1ccc([C@H](NC(=O)c2ccco2)[C@]2(C)C[C@H]2C2CCCCC2)cc1`, the z-score worked out at 0.289.

As to `NC(N)=NCCCn1cc(CNC(=O)[C@@H](N)Cc2ccccc2)nn1`, the z-score is -0.264.

In the case of `COC(=O)c1nc2oc1CC[C@@H](CO)NC(=O)N(C)Cc1cnnn1C[C@H](Cc1ccccc1)NC2=O`, the z-score came to 0.371.

For the molecule `COCCOC(=O)N1C(=O)[C@@]2(c3cc(C#CC4=CCCCC4)ccc31)[C@H](c1ccc(OCCO)cc1)N1[C@H](c3ccccc3)[C@H](c3ccccc3)OC(=O)[C@H]1[C@@H]2C(=O)N1CCN(c2ncccn2)CC1`, the z-score turned out to be 1.03.

In the case of `CC(C)(C)OC(=O)CC[C@]1(C(=O)NCC(O)CO)N=C(c2ccc(OCCCO)cc2)O[C@H]1c1ccccc1` (stereo not given in full), the z-score was determined as 0.199.

For the molecule `O=C1O[C@H](c2ccccc2)[C@H](c2ccccc2)N2[C@H]1[C@@H](C(=O)Nc1nc3ccccc3s1)[C@]1(C(=O)Nc3ccccc31)[C@H]2c1ccc(OCCO)cc1`, the z-score is 0.992.

In the case of `C=CC[C@]1(C(=O)NCCN2CCOCC2)N=C(c2ccc(OCCCO)cc2)O[C@H]1c1ccccc1CN=[N+]=[N-]`, the z-score was -0.426.

`COCCCNC(=O)[C@@]1(Cc2ccccc2CN=[N+]=[N-])N=C(c2ccc(OCCCO)cc2)O[C@H]1c1ccccc1`: the z-score is -1.54.

In the case of `CN(C)C(=O)[C@@]1(CCS(=O)(=O)c2ccccc2)N=C(c2ccc(OCCCO)cc2)O[C@H]1c1ccccc1`, the z-score is -0.948.

On to `CCOC(=O)C1CCCCN1` (stereo not given), for which the z-score was -0.117.

In the case of `C=C(/C(=C/C[C@H](OC(=O)c1ccncc1)c1ccc(CO)o1)c1cc(C(=O)OC)ccc1OC)C(C)C`, the z-score is -0.6.

For `COC(=O)[C@@]1(Cc2ccccc2)[C@H]2c3cc(C(=O)N(C)C)n(CCN4CNCC4=O)c3C[C@H]2CN1C(=O)c1ccccc1`, the z-score was found to be 0.0884.

(Values after PubChem BioAssay.)
